# Experimental data from PubChem BioAssay (NCI).
# Compounds without any hit were thinned out: in the full panel of roughly 79,000, 15% have a hit. Unmarked numbers belong to inactive results. Activity calls are given as the source filed them. No stated cut-off is given here; in the data, active means growth inhibition above about 70%; inactive means the rest.
# Columns and labels:
# [1] = NCI Yeast Anticancer Drug Screen. Data for the rad50 strain (AID 155);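 further: 0% = growth of vehicle-only cultures of the same strain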; conditions: S. cerevisiae rad50 strain growth inhibition; at 50.0 µM; hits give high values
# Summary of the method: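 Growth of the mutant yeast was measured after compound exposure and referenced to vehicle-treated cultures.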
# [2] = NCI Yeast Anticancer Drug Screen. Data for the mec2-1 strain (AID 157); conditions: S. cerevisiae mec2-1 strain, at 50.0 µM, hits give high values
# Summary of the method: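 Vehicle-treated cultures served as reference for growth inhibition of compound-exposed mec2-1 yeast.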
# [3] = NCI Yeast Anticancer Drug Screen. Data for the sgs1 mgt1 strain (AID 161);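 further: 0% = growth of cultures given vehicle only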; conditions: S. cerevisiae sgs1 mgt1 strain, at 50.0 µM, hits give high values
# Summary of the method: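 Mutant yeast exposed to compound; growth scored against vehicle-only wells.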
# [4] = NCI Yeast Anticancer Drug Screen. Data for the cln2 rad14 strain (AID 165);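 further: 0% = growth equal to vehicle treated cultures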; conditions: S. cerevisiae cln2 rad14 strain, at 50.0 µM, hits give high values
# Summary of the method: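 Each compound was tested on cln2 rad14 yeast. Inhibition of growth was calculated against vehicle-exposed controls.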
# [5] = NCI Yeast Anticancer Drug Screen. Data for the bub3 strain (AID 167); conditions: S. cerevisiae bub3 mutant strain, at 50.0 µM, hits give high values
# Summary of the method: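 Whole-cell yeast assay. The mutant strain was incubated with compounds, and growth inhibition was determined by comparison with vehicle-treated cells.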
# [6] = NCI Yeast Anticancer Drug Screen. Data for the mlh1 rad18 strain (AID 175); conditions: S. cerevisiae mlh1 rad18 strain growth inhibition; at 50.0 µM; hits give high values
# Summary of the method: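 Vehicle-treated cultures served as the reference for growth inhibition in a yeast strain carrying DNA damage repair alterations exposed to each compound.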
Structure (SMILES),growth inhibition [1] [%],growth inhibition [2] [%],growth inhibition [3] [%],growth inhibition [4] [%],growth inhibition [5] [%],growth inhibition [6]
C(=N\N(CCCCN(/N=C/c1ccccc1)c1ccccc1)c1ccccc1)/c1ccccc1,38.5,11.2,13.8,21.8,-11.8,23.9%
CN(C)c1ccc(/C=C/c2ccnc3ccc(Cl)cc23)cc1,23,22.5,32.1,5.85,21.6,34%
O=C(CC(C(=O)c1cccs1)c1ccsc1)c1cccs1 (stereo unspecified),-23.8,-22.6,0.85,21,25.8,-38.7%
CC(=O)Oc1ccc2c(c1)Cc1cc([N+](=O)[O-])ccc1-2,8.45,14.2,14.9,-9.5,32.7,20.6%
COc1cc2c(cc1OC)C(=O)C(C1CCCCC1)NC2 (stereo unspecified),20.7,9.85,8.9,0.45,16.1,30.4%
NC1=C(O)C(=O)C(c2cccc(O)c2)O1 (stereo unspecified),-8.1,-10.1,7.9,-5.05,3.2,8.45%
CC1=CCC(C#N)N(C)C1c1ccccc1 (stereo unspecified),2,-5.25,-13.4,-48.1,-12.3,8.85%
Nc1ccc2c(c1)C(=O)CCCC2,1.55,-8.95,-2.15,-10.1,1.25,14.1%
C(=NCCSSCCN=Cc1ccccc1)c1ccccc1,12.1,10.3,18.6,10.1,-12.1,21.6%
O=c1c2cc([N+](=O)[O-])ccc2n2n1CCCC2,15.1,9.45,-13.8,16.9,-16,-10.4%
NC(N)=NS(=O)(=O)c1ccc(Nc2c3ccccc3nc3c(C(=O)Nc4ccc(S(N)(=O)=O)cc4)ccc(Cl)c23)cc1,-8.55,-2.1,-2.75,29.8,-2.25,7.85%
O=C(Nc1cccc(O)c1)c1ccccc1Cl,9.3,-6,-15.4,-86.3,-11.9,-30.1%
COC(=O)NN(C(=O)OC)C12CCCC1N(C(=O)OC)N(C(=O)OC)c1c2ccc2ccccc12 (stereo unspecified),32.1,-1.55,0.6,-4.9,1.9,6.75%
CCOC(=O)c1ccc(NP(=O)(Nc2ccc(C(=O)OCC)cc2)c2ccc(N)cc2)cc1,-5.65,-17.4,-2.25,-65.7,0.85,4.25%
CCN(CC)c1ccc(NC(=S)Nc2ccc(N(CC)CC)cc2)cc1,23.3,-0.5,4.95,-66,22.2,-22.9%
Cc1ccc(S(=O)(=O)OCC2OC(CCCO)C/C([Si](C)(C)C)=C\CC2Cl)cc1 (stereo unspecified),48.8,19.9,38.2,31.6,34.5,19.4%
CC1CCC2(OC1)OC1CC3C4CCC5CC(O)CCC5(C)C4CC(=O)OC3(C)C1C2C (stereo unspecified),-10.8,-23.6,-14.8,-7.35,-25,2.2%
CCOC(CN/C(=C/c1ccc2ccccc2[n+]1C)SC)OCC,-10.8,9.15,-8.4,-12.1,-32.8,-8.2%
CC(=O)c1ccc2ccccc2c1,24.4,7.8,4.3,2.75,-0.1,16.2%
O=NC1CC=CC1Cl (stereo unspecified),18.6,0.1,0.65,9.5,-8.1,22.2%
COc1c2ccoc2cc2oc(=O)ccc12,10,-7.1,12.8,14.3,22.4,20.4%

Structure (SMILES),growth inhibition [1] [%],growth inhibition [2] [%],growth inhibition [3] [%],growth inhibition [4] [%],growth inhibition [5] [%],growth inhibition [6]
CC1(C)CC2=C(SC3C=CC=CC3N2)C(=O)C1C(=O)C(N)=O (stereo unspecified),-34.7,-15,-5.05,-3.65,-23.1,-33.8%
Cc1nc2ccc(N)cc2[nH]c1=O,16.9,7,12.8,14.5,6.5,25.3%
COc1ccc2c(c1OC(C)=O)C1=CC(OC(C)=O)=CCC13CCN(C)C3C2 (stereo unspecified),2.75,-0.15,-10.8,-4.7,-6.4,-0.15%
CC1CC(=O)NC(=O)C1,-7.25,-4.1,-18.8,-13,6.3,-22.7%
O=c1cc(-c2ccccc2)[nH]c2ccc(N3CCOCC3)cc12,-37.7,0.25,-41.6,-18.9,-15.8,-31.4%
Nc1ccc(OCC(O)N2C(=O)c3ccccc3C2=O)cc1 (stereo unspecified),-46.2,-39.5,-32.9,14.4,29.9,-17.9%
Cc1nn2c(=O)n(-c3cccc(-n4nnc5c(-c6ccccc6)c(C)nn5c4=O)c3C)nnc2c1-c1ccccc1,33.9,40.4,30.2,46.1,43.2,43.9%
O=C(O)/C=C/C1CCCCC1,26.4,14.3,3.95,4.35,-6.4,21.2%
CNC(=O)CCCCC(=O)NC,-5.65,-7.9,-2.7,6.15,-10.8,-19.2%
O=C(C[n+]1cccc(CO)c1)c1ccc(-c2ccc(C(=O)C[n+]3cccc(CO)c3)cc2)cc1,22.8,5.35,31.7,-4.7,-1.7,11.7%
CCOC(=O)c1ccc[n+]([O-])c1,-2.35,-9.95,-18.6,-107,-13.2,-10.8%
CCOC1=NC(C)C(C)N1 (stereo unspecified),-5.1,-11.1,-13.4,9.05,6.25,-21.1%
N=C1C=C/[N+](=C\C=CCO)C([O-])=N1,-18.2,-20.6,-35.3,-2.55,-43.4,-3.2%
CC(C)C(CNC(=O)c1ccc([N+](=O)[O-])cc1)(C(C)C)C(C)C,-2.6,-36.2,-3.85,-3.7,17.8,-1.65%
Cc1cc(Br)ccc1N=Cc1ccc(C=Nc2ccc(Br)cc2C)cc1,-6.75,-17.6,-11.8,-2.5,-3.65,-0.2%
CC(C)(C)c1ccc(C(=O)N2CCOC23CCCCC3)cc1,-11.7,-20.1,7.25,3.2,17.1,-38.5%
O=CC(=O)c1ccccc1O,30.1,36.6,44.9,18.3,37,75.7% (active)
COC1O[C@H]2CCN(C(=O)OCc3ccccc3)[C@H]2[C@H]1OCc1ccccc1 (stereo partly specified),19.8,-11.6,20.2,4.05,28.6,44.5%
O=C(O)CCC(=O)Nc1ccc(S(=O)(=O)Nc2nccs2)cc1,-18,-36.2,-16.5,-17.9,-18.3,-14.6%
Clc1ccc(Cl)c(-c2csc(-c3cccnc3)n2)c1,4.95,-11.6,12.5,-34.5,7.6,17.9%
